Bioassay records deposited in PubChem by several laboratories.
Efa HMGR inh: inhibitors of class II HMG-CoA reductase from Enterococcus faecalis | purified E. faecalis HMGR, NADPH absorbance 340 nm kinetic | inhibition, % at 10 µM | 190,000 compounds, 0.41% hits | AID 1066;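 active = inhibition above a set limit, the median over all tested compounds plus 3 SD, cut at about 9.5% in these data; inconclusive = no clear call, values can overlap the other calls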;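 also: enzyme runs in reverse so mevalonate oxidation gives rising NADPH absorbance; 0% = complete reaction with DMSO and 100% = background rate lacking mevalonate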
Insulin prom inh: TRM-6 insulin promoter activity inhibition. 130,000 compounds, 0.9% hits. TRM-6 cells (human fetal islet line), insulin promoter-eGFP reporter, imaging; reporter expression induced with tamoxifen. inhibition, % at 2 µM. AID 1273;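 active = inhibition above the mean plus 3 SD, with well images judged a real hit on visual review, cut at about 60% in these data, passing the limit was not always enough; inconclusive = inhibition over the cutoff but images rejected on review; inactive = inhibition not above the cutoff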
Autophagy HCS: alters autophagy in cells | MEF GFP-LC3 puncta imaging; test concentration mostly 10 µM | calls only at 10 µM (by protocol) | 190,000 compounds, 0.98% hits | AID 463193;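 active = percentage of spot-positive cells more than 3 SD above its plate mean, without a fluorescence outlier flag or 80% toxicity; inconclusive = no clear call, values can overlap the other calls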;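 also: spot-positive cell cutoff set from DMSO-treated cells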
Insulin prom up: MIN6 insulin promoter up-regulation. MIN6 insulin promoter-GFP reporter, high-content imaging; stronger effect = higher value. 190,000 compounds, 0.3% hits. z-score at 5 µM;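 active = z-score above 3 at 5 µM with at least 500 cells counted in the well; inconclusive = wells under 500 cells, flagged as cytotoxic or low count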
An asterisk follows results filed as active; i = inactive; ? = inconclusive; . = no result given; + = active, no number. Shown are actives, neighbours in structure and some others; about 1.9% of the full set was active somewhere.

SMILES | Efa HMGR inh | Insulin prom inh | Autophagy HCS | Insulin prom up
COc1ccc(-c2c(C#N)c(N)nc3sc(C(=O)c4ccccc4)c(N)c23)cc1 | -6 | 41 | i | -0.47
COc1ccc(Nc2ncnc3ccccc23)c(OC)c1 | -1 | 60 | i | .
Cc1cc(NC(=O)CCSc2ccccc2)ccc1Br | 0 | -10 | i | -0.22
CCOC(=O)c1cc2oc(C(c3nnnn3C3CCCCC3)N3CCOCC3)cc2[nH]1 (configuration not stated) | -1 | -44 | + | .
CCOC(=O)C1(CCOc2ccccc2)CCN(Cc2ccc3nonc3c2)CC1 | 8 | 0 | i | .
Cc1ccc(C(=O)C2=C(O)C(=O)N(c3ncccn3)C2c2ccc(Cl)cc2)o1 (configuration not stated) | 1 | 80* | i | .
COc1ccc(N=c2oc3c(OC)cccc3cc2C(=O)NCc2ccco2)c(OC)c1 | 3 | 21 | + | -3.3
O=C(OCCN1C(=O)c2cccc3c(N4CCOCC4)ccc(c23)C1=O)c1cc(Cl)cc(Cl)c1 | 0 | -204 | + | 0.02
O=C(COC(=O)c1cc([N+](=O)[O-])ccc1NCCO)c1ccccc1 | 1 | 12 | i | 0.4
C/C(Cc1nnn(-c2cc(C)on2)n1)=N\O | . | . | . | -0.53
CC(=O)N1CCN(CC(=O)Nc2cc([N+](=O)[O-])ccc2Cl)CC1 | 1 | . | i | -0.2
COc1cccc(C2c3c(C)nn(-c4ccc([N+](=O)[O-])cc4)c3N=C3C(=O)Nc4ccccc4N32)c1 (configuration not stated) | -3 | . | + | -1.2
Cc1cc(C(=O)NCc2ccc(F)cc2)n(-c2ccccc2)n1 | . | . | . | 1.4
N#CCC(=O)Nc1ncc(Cc2ccccc2Cl)s1 | 7 | 0 | i | .
O=C(NC1CCCC1)C(c1ccc(F)cc1)N(Cc1ccc(Cl)cc1)C(=O)CCl (configuration not stated) | -1 | -32 | + | 0.52
N#Cc1ccc(CSc2nnc(-c3ccccc3)n2Cc2ccco2)cc1 | -3 | -38 | i | 0.11
CCOC(=O)C1CCCN(C(=O)c2cn(C)c3ccc(S(=O)(=O)N(C)C)cc3c2=O)C1 (configuration not stated) | -3 | . | + | -1.2
c1ccc(-c2cn(-c3ccccc3)c3ncnc(N4CCCCC4)c23)cc1 | -7 | -14 | i | -1.9
CCn1c2ccccc2c2cc(CNCc3ccc(OC)cc3OC)ccc21 | -15 | . | + | -0.04
COc1ccc(C(CNc2ccc(S(=O)(=O)N3CCCC3)cc2[N+](=O)[O-])N2CCCC2)cc1 (configuration not stated) | 1 | -15 | + | -0.3
Cc1nn(CC#N)c(=O)n1-c1ccc(C(C)C)cc1 | 3 | . | i | 0.59
CN(CCN(C)C(C)(C)C)C(=O)C(c1ccccc1)c1ccccc1 | . | . | . | 0.93
COC(=O)c1c(NC(=O)CC2Nc3ccccc3NC2=O)sc(C)c1C (configuration not stated) | -4 | -27 | + | .
CCOC(=O)C1CCN(c2nc3c(C)cccn3c(=O)c2/C=C(\C#N)S(=O)(=O)c2ccccc2)CC1 | . | . | . | -0.26
CCCOc1nc(SCCC)nc2c1cnn2-c1ccccc1 | . | . | . | -0.2
SMILES | Efa HMGR inh | Insulin prom inh | Autophagy HCS | Insulin prom up
Cc1ccc2nc(NCc3ccccc3)[nH]c2c1 | 1 | . | + | -1.6
CCOc1ccc(NC(=O)c2nsc(Cl)c2Cl)cc1 | -1 | . | + | -0.1
COc1cc(C)nc(N2CCCC(C(=O)Nc3ccccc3Br)C2)n1 (configuration not stated) | -1 | . | i | 0.49
Cc1nn(CC(=O)NCCCc2ccccc2)c(C)c1[N+](=O)[O-] | -1 | . | i | -0.71
CCn1cc(C(C)(C)C)c(C#N)c1NC(C)=O | -4 | -36 | + | -0.54
Cc1ccc(CN2CCN(c3ccccn3)CC2)s1 | -4 | 72* | i | -0.23
O=C(NCc1ccco1)C(=O)c1cn(CC(=O)N2CCCCC2)c2ccccc12 | -3 | -62 | i | -0.14
COc1cc(N2CCCC2)c(OC)cc1/C=c1/sc2nc3ccccc3n2c1=O | 2 | . | + | 17*
CCOC(=O)c1sc(NC(=O)c2sccc2C)cc1C | -1 | 13 | i | 3.1*
COc1cccc(/C=C/C(=O)c2cccc([N+](=O)[O-])c2)c1 | -2 | -53 | i | -0.49
O=C(O)c1cc(-c2ccncc2)nc2ccc(F)cc12 | -4 | -12 | i | 3*
COc1cc(CN2CCN(Cc3ccc(C)cc3)C(CCO)C2)ccc1O (configuration not stated) | -6 | 78* | i | .
Cc1oc(-c2ccccc2F)nc1CN1CCC(C(=O)NC2CCCCCCC2)CC1 | -7 | . | i | -0.77
CCOC(=O)c1cc(-c2cccc([N+](=O)[O-])c2)on1 | -8 | . | i | -1.2
COc1ccc(-c2cn3cccnc3n2)cc1NC(=O)c1cc(OC)c(OC)c(OC)c1 | 9.6* | . | i | -0.11
CCCCn1c(SCC(=O)N(C)C2CCS(=O)(=O)C2)nc2cc(S(N)(=O)=O)ccc21 (configuration not stated) | . | . | . | 0.94
CC(=O)c1sc(NC(=O)c2cc(=O)c3ccccc3o2)nc1C | -6 | . | + | -1.1
CCn1c(SCC(=O)Nc2ccccc2)nnc1-c1cccs1 | . | . | . | 0.15
COc1ccccc1CN1CN(S(=O)(=O)c2ccccc2)c2nc3ccccc3nc21 | . | . | . | -0.13
CCC1=NN(C(=O)Cc2ccc([N+](=O)[O-])cc2)C(O)(C(C)(C)C)C1 (configuration not stated) | -10 | -44 | + | -0.2
COc1ccc2oc(=Nc3ccc(C(=O)O)cc3)c(C(=O)NCc3ccco3)cc2c1 | 15* | . | i | -0.56
Cc1c(C(=O)OCC(=O)N(C)C2CCS(=O)(=O)C2)oc2ccc(Br)cc12 (configuration not stated) | . | . | . | -0.76
Brc1c(NC2=NCCN2)ccc2nccnc12 | 18* | 24 | i | .
CCCc1[nH]nc2c1C(c1ccncc1)C(C#N)=C(N)O2 (configuration not stated) | -6 | 0 | i | 0.46
O=C(CSc1nc2ccccc2[nH]1)Nc1c(F)c(F)c(F)c(F)c1F | 1 | -33 | i | 1.9
SMILES | Efa HMGR inh | Insulin prom inh | Autophagy HCS | Insulin prom up
O=C(c1ccccc1)c1cc([N+](=O)[O-])ccc1N1CCOCC1 | -1 | . | i | -0.61
O=C(c1ccc(Br)cc1)c1cc([N+](=O)[O-])ccc1N1CCOCC1 | -3 | . | + | 0.28
CCCCCCOc1ccc(/C=c2\s/c(=C(/C#N)C(=O)NCc3ccco3)n(-c3ccccc3)c2=O)cc1 | -1 | -14 | + | -0.32
Cc1nn(-c2ccccc2)c(Cl)c1/C=N/NC(=O)c1ccccc1NS(=O)(=O)c1cccs1 | -1 | . | i | -0.18
COc1ccc(C(=O)Nn2c(SCC(=O)c3ccc(Cl)cc3)nc3ccccc3c2=O)cc1 | -1 | 83* | i | -0.42
Cc1ccc2nc(/C(C#N)=C\c3ccc([N+](=O)[O-])o3)[nH]c2c1 | -9 | . | + | ?
COc1cc(C2C3=C(CCCC3=O)Nc3ccc4ncccc4c32)ccc1O (configuration not stated) | -3 | . | i | 1.5
